Measured values from PubChem BioAssay (NCATS).
For some of these results: Measured potencies and affinities stand elsewhere. Active and inactive are the calls of the source. For most assays here, the call rests on the fitted dose curve.

Experiments:
[1] = Ebola virus entry assay, blue channel fluorescence
[2] = Ebola virus entry assay, green fluorescence channel
[3] = Ebola virus entry assay, ratio channel readout
[4] = Ebola virus entry assay, blue channel fluorescence; remark: listed apart in the source

Measured: outcome

C=CC1=C(C(=O)O)N2C(=O)[C@@H](NC(=O)/C(=N/OCC(=O)O)c3csc(N)n3)[C@H]2SC1 (stereo in doubt)
inactive: [1] | [2] | [3] | [4]

CN(C)CCc1c[nH]c2ccc(Cn3cncn3)cc12
inactive: [1] | [2] | [3] | [4]

CO/N=C(\C(=O)N[C@@H]1C(=O)N2C(C(=O)O)=C(COC(C)=O)CS[C@H]12)c1csc(N)n1 (stereo in doubt)
inactive: [1] | [2] | [3] | [4]

COc1ccnc(CS(=O)c2nc3cc(OC(F)F)ccc3[nH]2)c1OC (stereo not given)
inactive: [1] | [2] | [3] | [4]

Nc1nc(=O)n([C@@H]2CS[C@H](CO)O2)cc1F
inactive: [1] | [2] | [3] | [4]

Nc1nc(Cl)nc2c1ncn2[C@H]1C[C@H](O)[C@@H](CO)O1
inactive: [1] | [2] | [3] | [4]

C[N+]1(C)[C@@H]2CC(OC(=O)C(O)(c3cccs3)c3cccs3)C[C@H]1[C@@H]1O[C@@H]12 (stereo not given in full)
inactive: [1] | [2] | [3] | [4]

CC(C)CN(C[C@@H](OP(=O)(O)O)[C@H](Cc1ccccc1)NC(=O)O[C@H]1CCOC1)S(=O)(=O)c1ccc(N)cc1
inactive: [1] | [2] | [3] | [4]

CN1[C@@H]2CCC[C@@H]1CC(NC(=O)c1nn(C)c3ccccc13)C2 (stereo not given in full)
inactive: [1] | [2] | [3] | [4]

CO[C@H]1C=CO[C@@]2(C)Oc3c(C)c(O)c4c(O)c(c5c(nc6cc(C)ccn65)c4c3C2=O)NC(=O)/C(C)=C\C=C[C@H](C)[C@H](O)[C@@H](C)[C@@H](O)[C@@H](C)[C@H](OC(C)=O)[C@@H]1C
inactive: [1] | [2] | [3] | [4]
